# Most compounds without a hit are left out; they make up all but 2.2% or so of the library.
# LGR2 inh: Drosophila LGR2 receptor signaling inhibition. hit rate 0.35% among 380,000. AID 720647. inhibition, % at 9.99 µM. HEK293 LGR2, CRE-luciferase, bursicon-stimulated, 4 h;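 active = drop in luminescence signal, shown as inhibition above about 50% in the replicate tests, limit read from the data, passing the limit was not always enough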;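 note: agonist challenge used bursicon conditioned medium at about half maximal strength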
# TWEAK Fn14 block: inhibitors of TWEAK-Fn14 interaction signaling; TWEAK-stimulated Fn14 reporter cells, luciferase luminescence, 8 h; inhibition, % at 10 µM; hit rate 2% among 360,000; in the data active = inhibition above about 50%
# TROY NFkB inh: blocks TROY-dependent signaling in reporter cells; hit rate 0.98% among 360,000; inhibition, % at 10 µM; Q293 LMP1-TROYcd NF-kB luciferase reporter, 4 h; AID 1347056;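 active = compounds whose plate-normalised and pattern-corrected inhibition of the luciferase reporter signal at the single screening dose is 50% or more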
# HSP90 refold inh: HSP90 refolding inhibition in rabbit reticulocyte lysate. luciferase refolding luminescence, 3 h. inhibition, % at 5.6 µM. hit rate 0.91% among 290,000;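 active = inhibition above the screen-wide mean plus 3 SD, computed separately per campaign, cut at about 16% in these data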;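 note: 0% = DMSO wells and 100% = 60 µM geldanamycin wells; inhibitors lower the luminescence because luciferase stays unfolded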
# The depositor's hits bear a star; ? = inconclusive; nt = not tested or not shown.
SMILES,LGR2 inh,TWEAK Fn14 block,TROY NFkB inh,HSP90 refold inh
COc1cc([N+](=O)[O-])cc(/C=C2/SC(=S)N(Cc3ccccc3)C2=O)c1O,26.8,70.0*,48.1,-2.3
O=C(CCNS(=O)(=O)c1ccccc1)OCc1nnc(-c2ccccc2)o1,-11.6,0.6,60.9*,nt
O=C(C1CCN(c2ncnc3c2nc2n3CCCCC2)CC1)N1CCN(c2cccc(Cl)c2)CC1,28.4,54.1*,49.2,0.5
O=C(Nc1ccc2c(c1)OCCO2)C1CCN(S(=O)(=O)c2ccc(Br)s2)CC1,nt,51.3*,18.7,1.0
Cc1ccc2cc(CN(Cc3ccco3)C(=O)NCc3ccccc3)c(=O)[nH]c2c1C,nt,21.8,50.2*,3.0
O=C1/C(=C\c2ccc(Cl)c(Cl)c2)CN(C(=O)CCN2CCOCC2)C/C1=C/c1ccc(Cl)c(Cl)c1,90.6*,106.6*,77.5*,nt
CNC(=O)C[C@@H]1CC[C@@H]2[C@H](COC[C@@H](O)CN2Cc2ccc(C(F)(F)F)cc2)O1,1.4,nt,nt,nt
CCS(=O)(=O)Nc1ccc2c(c1)C(=O)N(C)[C@@H]1CC[C@@H](CC(=O)Nc3ccccc3)O[C@H]1CO2,6.3,nt,nt,nt
O=C(Cn1ncc(Cl)c(Cl)c1=O)c1ccc(Cl)cc1,nt,83.5*,12.6,1.0
COc1ccccc1NC(=O)N(C)C[C@@H]1Oc2ncc(C#CC(C)C)cc2C(=O)N([C@H](C)CO)C[C@H]1C,-7.5,nt,nt,nt
O=C(NCCN1CCOCC1)c1ccc(Cl)c(S(=O)(=O)N2CCCCCC2)c1,nt,66.0*,nt,-3.5
CS(=O)(=O)c1nc(-c2ccc(Br)cc2)cc(-c2ccccc2)c1C#N,nt,38.7,63.5*,-3.9
CC(C)C(Cl)=NOC(=O)Nc1ccc(F)cc1,46.6,51.1*,-7.7,nt
CCC(C)NC(=O)CSc1nnc(-c2c[nH]c3ccccc23)o1 (stereo not drawn),10.5,-13.7,-9.0,16.7*
CCc1nnc(NC(=O)CN2CCN(Cc3cccc(F)c3)CC2)s1,-1.8,52.8*,-11.1,0.9
COC(=O)CCS(=O)(=O)c1nc(-c2ccccc2)cc(C(F)(F)F)n1,nt,90.5*,12.2,1.1
Cc1ccc(NC(=O)N2CCCc3ccccc32)cc1,-78.9,-10.7,-5.0,0.2
C[C@@H]1CCCCO[C@@H](CN(C)C(=O)c2ccccc2)[C@@H](C)CN([C@@H](C)CO)C(=O)c2cc(NC(=O)Nc3ccccc3)ccc2O1,7.5,nt,nt,nt
CC(=O)Nc1cccc(NC(=O)c2ccc3c(c2)CCN3S(=O)(=O)c2ccccc2)c1,18.6,12.1,-4.7,-2.7
COc1cc(/C=N/Nc2ccc(C(=O)O)cc2)cc(OC)c1OC,-19.7,-14.0,-54.1,11.4
O=C(CSc1nc2ccc([N+](=O)[O-])cc2[nH]1)NC1CCCCCC1,-4.5,61.4*,48.6,-0.6
CCOc1cc(C(=O)Nc2cc(C)ccn2)cc(OCC)c1OCC,nt,15.0,-2.0,0.4
COc1cccc(C(C)(O)c2nc(-c3cccc(C#N)c3)cs2)c1 (stereo not drawn),8.4,51.7*,22.1,nt
O=C(Cc1ccccn1)NCC[C@H]1CC[C@@H](NC(=O)Nc2ccccc2)[C@H](CO)O1,24.2,nt,nt,nt
CO[C@H]1CN(C)C(=O)c2ccc(NC(C)=O)cc2OC[C@H](C)N(C(=O)C2CC2)C[C@@H]1C,-12.7,nt,nt,nt
SMILES,LGR2 inh,TWEAK Fn14 block,TROY NFkB inh,HSP90 refold inh
Cc1noc(C)c1S(=O)(=O)Nc1ccc2c(c1)C(=O)N([C@H](C)CO)C[C@H](C)[C@@H](CN(C)C(=O)Cc1ccccc1)OCCCC[C@H](C)O2,9.2,nt,nt,nt
CC1C(=O)C(C)C(c2cc(Br)ccc2O)NC1c1cc(Br)ccc1O (stereo not drawn),3.9,9.2,63.4*,nt
COc1ccc(-c2csc3ncnc(NCCCO)c23)cc1,16.0,65.1*,35.4,3.4
C=CCN(c1ccccc1)S(=O)(=O)c1cccc(C(=O)Nc2nnc(SCC)s2)c1,5.4,12.9,53.2*,-0.8
Cc1ccc(C2=NN(C(=S)Nc3ccccc3)C(c3ccco3)C2)cc1 (stereo not drawn),nt,48.4,56.8*,7.2
Cc1sc(NC(=O)/C=C/C(=O)O)c(C(N)=O)c1-c1ccc(C(C)(C)C)cc1,-17.0,-17.1,-45.8,-4.7
Cc1noc(C)c1NC(=O)Nc1ccc2c(c1)C(=O)N([C@@H](C)CO)C[C@@H](C)[C@H](CN(C)S(C)(=O)=O)OCCCC[C@@H](C)O2,23.5,nt,nt,nt
C[C@H](CO)N1C[C@H](C)[C@@H](CN(C)S(=O)(=O)c2ccc(Cl)cc2)OCCCC[C@H](C)Oc2ccc(NC(=O)NC3CCCCC3)cc2C1=O,30.0,nt,nt,nt
COc1cc2ccccc2cc1C(=O)O,nt,-11.7,-16.3,0.8
CCOC(=O)c1ccccc1Nc1cn(C(C)=O)c2ccccc12,1.0,-0.3,-10.3,5.9
O=C(C1CCCCC1)N1C[C@@H]2[C@H](c3ccccc31)[C@H](CO)N2C(=O)c1ccccc1F,1.6,nt,nt,nt
CC(C)(C)C(=O)Cn1ncc(Cl)c(Cl)c1=O,nt,96.5*,3.0,3.2
COc1ccc(-n2c(C)c(C(C)=O)c3cc(OC(C)=O)ccc32)cc1,24.7,83.9*,52.1*,-6.5
CC(C)n1cc(CN2CCCC(CO)(Cc3cccc(Cl)c3)C2)cn1 (stereo not drawn),-5.0,11.5,50.9*,-0.4
COC(=O)c1c(-c2ccsc2)sc2ccc(-c3cc(OC)c(OC)c(OC)c3)cc12,13.6,15.3,12.9,nt
CC(C)(C)c1ccc(-c2noc(-c3ccno3)n2)cc1,-35.1,20.6,4.0,4.8
COCC(=O)Nc1ccc2c(c1)OC[C@H](C)N(Cc1cccnc1)C[C@@H](C)[C@H](OC)CN(C)C2=O,-4.2,nt,nt,nt
CCOC(=O)c1[nH]c2ccc(Cl)cc2c1-c1ccccc1,nt,6.8,3.3,5.0
C[C@H](CO)N1C[C@H](C)[C@H](CN(C)C(=O)Nc2ccc3c(c2)OCO3)Oc2c(NC(=O)NC3CCCCC3)cccc2C1=O,10.4,nt,nt,nt
CCOC(=O)c1ccc(NC(=O)c2nc(S(=O)(=O)Cc3ccccc3)ncc2Cl)cc1,-9.1,62.5*,63.0*,2.5
CS(=O)(=O)N1[C@@H]2Cn3c(ccc(-c4cccc(F)c4)c3=O)[C@H]1[C@@H](C(=O)N1CCOCC1)[C@@H]2CO,3.8,nt,nt,nt
CCOc1ccc(C(=O)NCCn2cc(SCC(=O)Nc3cc(C)on3)c3ccccc32)cc1,nt,17.1,56.2*,12.2
Cc1cc2nc(-c3ccc(NC(=O)C(C)C)cc3)oc2cc1C,5.2,14.6,11.3,0.1
Cc1ccc(NC2=C/C(=N\S(=O)(=O)c3cccs3)c3ccccc3C2=O)c(C)c1,nt,94.8*,69.2*,26.4*
Nc1ccc(Oc2cccc(Oc3ccc(N)cc3)c2)cc1,-15.2,82.4*,60.2*,-1.6
SMILES,LGR2 inh,TWEAK Fn14 block,TROY NFkB inh,HSP90 refold inh
O=C(CCNS(=O)(=O)c1ccc(Br)cc1)Nc1cccc(F)c1,-4.8,99.2*,4.4,-4.6
O=C(/C=C/Nc1ccc(F)cc1F)c1ccco1,?,72.6*,-13.4,4.5
Cc1ccnc(NC(=O)/C=C/c2cccs2)c1,13.4,53.5*,-9.1,1.9
COCC(=O)N(C)C[C@@H]1Oc2ncc(-c3ccccc3C)cc2C(=O)N([C@@H](C)CO)C[C@H]1C,-9.5,nt,nt,nt
O=C(NCCn1cc(SCC(=O)N2CCOCC2)c2ccccc21)c1c(F)cccc1F,-0.8,18.5,7.2,-1.5
CCOC(=O)CCc1ccc(NC(=O)/C=C/c2ccc([N+](=O)[O-])o2)cc1,17.6,76.7*,-9.3,nt
Cc1ccc([C@H]2C(C(=O)O)=CC[C@@H](c3ccc(Cl)c(Cl)c3)N2S(=O)(=O)c2ccc(C)cc2)cc1,-6.9,9.9,57.3*,nt
COc1ccc2c3c([nH]c2c1)[C@H](CO)N(C(=O)C1CCCC1)CC31CN(C(=O)c2ccncc2)C1,12.3,nt,nt,nt
CCOC(=O)CCSc1nc(C)c2cc(C)c(C)cc2n1,nt,81.5*,nt,0.6
Cc1cc(C(=O)CSc2nc(N)cc(=O)[nH]2)c(C)n1CC1CCCO1 (stereo not drawn),nt,11.1,4.8,nt
